# Laboratory results reported in PubChem BioAssay AID677 (Vanderbilt High Throughput Screening Facility, 2007).
# Out of some 1,700 compounds screened, about 720 (42%) were called active.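 How the source made its calls: active means calcium response below the same-plate mean of wells given acetylcholine alone at its 80%-effect dose, minus 3 SD; inactive means the rest.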 The set was probably picked from earlier hits. These entries were drawn from the full list.
# Target: Muscarinic acetylcholine receptor M1 (Rattus norvegicus) (UniProt P08482)
# Sequence (P08482 whole entry, looked up): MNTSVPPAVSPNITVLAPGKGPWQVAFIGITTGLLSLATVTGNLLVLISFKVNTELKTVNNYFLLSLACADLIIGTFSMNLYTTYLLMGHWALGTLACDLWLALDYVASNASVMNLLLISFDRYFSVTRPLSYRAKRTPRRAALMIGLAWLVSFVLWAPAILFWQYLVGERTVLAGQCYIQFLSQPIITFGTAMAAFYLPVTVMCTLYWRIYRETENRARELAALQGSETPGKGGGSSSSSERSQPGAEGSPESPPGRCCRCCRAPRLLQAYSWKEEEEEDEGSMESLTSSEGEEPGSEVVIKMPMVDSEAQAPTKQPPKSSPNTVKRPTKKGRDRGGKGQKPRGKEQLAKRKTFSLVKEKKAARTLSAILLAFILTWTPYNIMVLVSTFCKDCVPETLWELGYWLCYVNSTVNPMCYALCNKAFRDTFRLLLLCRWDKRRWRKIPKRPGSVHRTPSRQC
# Assay: blockers of ACh-evoked M1 calcium signal – CHO cells, Fluo-4 calcium, duplicate, confirmation (AID 677);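 further: raw fluorescence intensity difference in arbitrary instrument units and not normalized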
# Conditions: ACh EC80 antagonism, at 10 µM, stronger effect = lower value
row,Structure (SMILES),calcium response (max-min fluorescence)
1,CCOC(=O)C1SC2(C(F)(F)C(F)F)CC1(O)c1c(c(OC)c3occc3c1OC)O2 (stereo not given),516 (inactive)
2,CC[N+]1(C)CCCC(OC(=O)C(O)(c2ccccc2)c2ccccc2)C1 (stereo not given),17.5 (active)
3,COc1ccc(CN2CCN(c3ccccc3F)CC2)c(OC)c1,547 (inactive)
4,COc1ccc(C2NCc3ccc4c(c3-n3cccc32)OCO4)cc1OC (stereo not given),455 (active)
5,Fc1ccc(N2CCN(Cc3ccc4c(c3)OCO4)CC2)cc1,588 (inactive)
